# Measurements reported in ChEMBL document CHEMBL4513216, “Probing the Open Global Health Chemical Diversity Library for Multistage-Active Starting Points for Next-Generation Antimalarials” (ACS Infect Dis, 2020).
# Hit rate of the full screen: of about 69,000 compounds, about 8,600 (12%) showed an effect of 50% or more. The full list was thinned out, with strong results kept by preference.
# Tested on: Plasmodium berghei
# Assay: Screen against P. berghei liver stage (PbLuc), transformed with Luciferase, at 10uM
# Type: functional, HepG2
# Conditions: tested at 10 uM
row,Compound,INHIBITION [%]
1,COc1ccc(CCNc2cc(-c3nc(C)no3)ccn2)cc1OC,10.8
2,COC(=O)COn1c(OC)nc2ccccc2c1=O,52.5
3,COc1ccc(C[C@H]2CN(C(=O)c3cscn3)CC[C@@H]2OC)cc1,22.3
4,O=C(c1ccccn1)N1CCN(c2ccc(-n3cccc3)nn2)CC1,27.6
5,CC(=O)N1CCCC1C(=O)NCCOc1c(C)cccc1C (stereo not drawn),-57.4
6,Cc1ccc(CN2CCS(=O)(=O)C(C)(C)C2)cc1C,70.1
7,Cc1ccc(-c2nc(C3CCN(C(=O)c4ccn(C)n4)CC3)no2)cn1,-26.7
8,Cc1noc(C(C)C)c1C(=O)NCc1cccnc1,34.7
9,CC(C)c1sc(Cl)nc1C(=O)N1CCN(Cc2ccccc2)CC1,10.9
10,COc1ccc(NC(=O)CN2CCS(=O)(=O)CC2)cn1,-2.55
11,Cc1nc(N2CCN(C(=O)C3CCCC3)CC2)c2c(n1)c(C)nn2C,35.8
12,O=C(Nc1ccccc1)N1C[C@@H]2C[C@H](C(=O)N3CCCC3)[C@H](C1)O2,-13.2
13,O=C(NCC1CCN(Cc2cc3ccccc3[nH]2)C1)c1ccsc1 (stereo not drawn),40.8
14,O=C(Nc1ccc(OC2CCCC2)cc1)C1CCCN1c1nccs1 (stereo not drawn),2.625
15,Cc1cn[nH]c1C1CCCN1Cc1ccc(F)c(F)c1 (stereo not drawn),15.5
16,CN1CCCC(c2cccc(-c3ccccc3F)n2)C1 (stereo not drawn),31.15
17,Cc1nc(CN2CCCC(CCc3cccc(C(F)(F)F)c3)C2)co1 (stereo not drawn),62.4
18,CN(C)C(=O)CN1C[C@H]2CC[C@@H](C1)N(C/C=C/c1ccc(F)cc1)C2,52.5
19,Cn1cc(CN(CC2(O)CCNC2)C2CCCCC2)cn1 (stereo not drawn),38.5
20,N[C@@H]1c2ccccc2C2(CCN(C(=O)c3ccc(=O)[nH]c3)CC2)[C@H]1O,4.795
21,O=C(NCc1ccncc1)C1=NOC2(CCCNC2)C1 (stereo not drawn),-6.21
22,CC(C)c1ccc(O)c(C(=O)NC2CCN(c3ncccn3)CC2)c1,0.643
23,CSc1cccc(NC(C)C(=O)Nc2nccs2)c1 (stereo not drawn),44.4
24,Cc1ccc(OCC2CCCN(Cc3ccc(CO)o3)C2)cc1 (stereo not drawn),22.3
25,Nc1ccnc(N2C[C@H]3CC[C@@H](C2)N(CC2CCC2)C3=O)n1,-32.4
26,Cc1ccc(C2=CCN(C(=O)C3CCN(C)C(=O)C3)CC2)cc1 (stereo not drawn),-14.7

row,Compound,INHIBITION [%]
1,Cc1occc1C(=O)N1C[C@@H]2OCCN(CCN3CCCC3)[C@@H]2C1,66
2,OC(COCc1ccccc1Cl)CN1CCC(c2ccn[nH]2)CC1 (stereo not drawn),48.2
3,CCCc1noc(C2CC(=O)N(Cc3ccccc3)C2)n1 (stereo not drawn),11.1
4,CNC(=O)[C@@H]1CN(C(=O)C(C)C)C[C@H]1c1ccnc(N2CCCC2)n1,21.7
5,O=C(c1cnc2ccccc2c1)N1CCCC(O)(CN2CCCC2)C1 (stereo not drawn),16.2
6,CCOCC1CN(C(=O)c2ccco2)Cc2cnn(C)c21 (stereo not drawn),18.4
7,Cc1ccc(OCCSC2=NCCN2)cc1,32.5
8,CN(Cc1cc2n(n1)CCNC2)Cc1noc(C2CCC2)n1,51
9,Cn1cnnc1-c1ccnc(NCc2ccccc2)c1,57.7
10,CN(Cc1ccco1)[C@@H]1CN(C(=O)c2cnccn2)C[C@@H]2CCCO[C@@H]21,-2.17
11,CC1=C(C(=O)N(C)Cc2n[nH]c3c2CCCCC3)C(C)NC(=O)N1 (stereo not drawn),17.5
12,CNS(=O)(=O)c1cc(C(=O)NC2COc3ccccc32)cc(C)c1C (stereo not drawn),18.4
13,Cc1nnc(N2C[C@H](OCc3cccnc3)[C@H]3OCCC[C@H]32)s1,47.9
14,O=C(c1ccc(=O)[nH]c1)N1C[C@H]2CC[C@@H](C1)N(Cc1ccccc1)C2,-70.7
15,CC[C@@H]1N(Cc2ccc(OC)cc2)CCC[C@]12CCC(=O)N2CCOC,-5.31
16,O=C(c1ccnn1COc1ccc(Cl)cc1)N1CCCC1,1.45
17,O=C(c1ccc(=O)[nH]c1)N1CCC(Oc2cccc(C(F)(F)F)c2)CC1,50.1
18,CCc1[nH]c2ccc(CNC(=O)Cc3c(C)nc(N)nc3C)cc2c1C,43.9
19,CNC(=O)[C@H]1C[C@@H]2CN(Cc3csc(C)n3)C[C@@H]2N1S(C)(=O)=O,28.5
20,Cn1c2c(ccc1=O)CC(Nc1ncc(F)cn1)CC2 (stereo not drawn),-89
21,CN(C)C(=O)[C@@H]1C[C@@H]2CCN(Cc3ccc4c(c3)OCO4)C[C@@H]2O1,13.1
22,Cc1ccc2c(c1)CN(C(=O)c1ccncc1)C(CN(C)C)CO2 (stereo not drawn),-23.8
23,CCc1nc(CN(C)C2CCN(CCC(=O)N3CCCCC3)C2)no1 (stereo not drawn),36.1
24,COc1cc(C(=O)NS(=O)(=O)c2cccc(C#N)c2)cc(OC)c1C,22.3
25,Cc1noc(C2CCCN(Cn3cc(Cl)cn3)C2)n1 (stereo not drawn),-9.39
26,CCOCC(=O)N1CC[C@@H]2O[C@@H](C)C[C@H]2C1,43.9

row,Compound,INHIBITION [%]
1,CNC(=O)CCc1cc(C)nc(C2CCN(c3ccccc3)CC2)c1,20.24
2,CC(C)c1nccn1-c1nccnc1C1CCCN1Cc1ccccc1 (stereo not drawn),28.5
3,Cc1cccc(N2CCOCC3(C2)CN(c2cnn(C)c2)C(=O)CO3)n1 (stereo not drawn),44.4
4,CC(=O)N1CCN(C(=O)NC(C)C)CC2(CC(=O)N(C)C2)C1 (stereo not drawn),-3.52
5,Cc1ccc(C(=O)N2CC[C@@]3(O)CCCC[C@H]3C2)cc1,56.3
6,CCCNC(c1cccnc1)c1ccc(F)c(C)c1 (stereo not drawn),-24.7
7,O=C(NCCCN1CCOCC1)c1ccn(COc2ccc(Br)cc2)n1,47.4
8,COCc1cccc(CNC(=O)CNc2ccccc2C(C)=O)c1,11.4
9,COCCN1CCn2cc(CNC(=O)c3cnn(C)c3)nc2C1,16.8
10,CC(=O)N1CC(=O)N(c2cccnc2)CC12CCN(Cc1nccs1)C2 (stereo not drawn),-3.52
11,O=C(C1=CCCC1)N1CCC[C@]2(C[C@@H](Oc3ncccc3F)CO2)C1,23.5
12,c1cc(C2CCN(c3cnccn3)CC2)ccn1,18.4
13,CCC(CC)C(=O)NCc1cnn(CC)c1,20.1
14,Cc1n[nH]c(CN2CCN(CC3CC3)[C@@H]3CS(=O)(=O)C[C@@H]32)n1,55.9
15,COc1cccc(CN(C)Cc2ccccc2C#N)c1OC,4.48
16,Clc1cccc(C(CNc2ncccn2)N2CCOCC2)c1 (stereo not drawn),-14.5
17,CN1CC[C@H](c2ccccc2)[C@@H]2[C@H]1CCCCN2C(=O)c1cnccn1,57.4
18,Cc1cnc(C(=O)N2CCC(C(=O)c3cc(F)ccc3F)CC2)cn1,-121
19,Cc1ccc(CN2CC(C(=O)Nc3ccccc3)C3(CCOCC3)C2)s1 (stereo not drawn),45.8
20,Nc1cccnc1N1CCC(c2ccccc2)CC1,6.29
21,O=C1C[C@H]2[C@@H](CCN2C(=O)Cc2cccs2)N1Cc1cccnc1,24.9
22,Cc1ccc(S(=O)(=O)c2ncccc2CN2CCCC2)cc1,42.4
23,Cc1cc(C(=O)N2CCCC2)ccc1NCC(=O)N1CCCCC1C (stereo not drawn),37.3
24,CS(=O)(=O)NC1CCN(Cc2ccc(OCc3ccccn3)cc2)CC1,-1.83
25,CC(CNC(=O)CCCc1ccccn1)c1ccsc1 (stereo not drawn),60.2
26,O=C(c1ccc[nH]1)N1CCc2c(COCC3CC3)cncc2C1,14.8

row,Compound,INHIBITION [%]
1,Cc1cccc(N2CC3(CCN(Cc4nccn4C)C3)CC2=O)c1 (stereo not drawn),52
2,NS(=O)(=O)CCNC(=O)c1nnn(-c2ccccc2)c1C1CC1,56.8
3,CC(=O)N1CCOCC(Cc2ccc3c(ccn3C(C)=O)c2)C1 (stereo not drawn),12.59
4,COCc1ncn(Cc2nc(-c3ccc(OC)cc3F)oc2C)n1,8.86
5,O=C(c1cccc(F)c1)N1CCN2C[C@H](OCc3cccnc3)C[C@H]2C1,17.1
6,O=C(NC1CC1)[C@@H]1CCO[C@@H]2CCN(CC3CCC3)C[C@H]21,61.1
7,CC(Oc1cccc(Cl)c1)C(=O)Nc1cnn(CC(=O)NC2CC2)c1 (stereo not drawn),10.7
8,O=C(Nc1ccc(I)cc1C(=O)NCCN1CCOCC1)c1cccs1,25.4
9,c1cnc(N2CCC3(CCN(CC4CCOC4)C3)CC2)nc1 (stereo not drawn),34.7
10,Cc1ccc(-c2cc(C(=O)NCCN3CCCS3(=O)=O)[nH]n2)o1,-7.25
11,Cc1cnc(CN2CCOC(CNc3cccnn3)C2)cn1 (stereo not drawn),2.26
12,CC(C)CN(Cc1ccccn1)Cc1ccccc1C(=O)O,38.6
13,CC(C1CCN(C(=O)c2coc(CN3CCOCC3)c2)CC1)N(C)C (stereo not drawn),35.8
14,CN(C)c1nccc(C2CCCN(C(=O)CO)C2)n1 (stereo not drawn),23.2
15,Cc1noc(C)c1CC(=O)NCC(C(C)C)N1CCOCC1 (stereo not drawn),58.2
16,COCCCNc1c(-c2ccc(Cl)cc2)c(=O)c1=O,60.8
17,Cc1nc(CN2C[C@H]3C[C@H](C(=O)NCC4CC4)N(C)[C@H]3C2)cs1,19.8
18,CN(CCc1cnn(C)c1)C(=O)Cn1c(=O)[nH]c2ccccc21,27
19,CCc1ccc2nc(NCCOCCO)cc(C)c2c1,-46.7
20,CCCN1CCN(Cc2cn(CCC(N)=O)c3ccccc23)CC1,39.8
21,O=C(CCc1ccccc1)N1CCCC(c2n[nH]c3nccnc23)C1 (stereo not drawn),32.8
22,O=C1CCCN1CCN1CCCCC1Cn1cncn1 (stereo not drawn),-19.2
23,CCSCc1ccc(C(=O)N2CCCN(CC)CC2)cc1,47
24,COc1ccc(N2CCC(NC(=O)c3sccc3C)CC2)cc1,45
25,Cc1nc(C(=O)N(CC2CCCO2)c2ccncc2)cs1 (stereo not drawn),45.5
